Here are results for 34 molecules from the supplement of paper PMC8975748.

Where a name gives a salt, the structure may show the parent alone.

For this test, the system named is Saccharomyces cerevisiae BY4741 SeMeCo community. Put plainly: z-score of subpopulation abundance vs DMSO median, subpopulation auxotrophic for LU; higher = larger share of this subpopulation than in DMSO controls. The following applies: 10 µM; 24 h; SM minimal medium; subpopulation (auxotrophy): LU. As to the method: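 Fluorescent four-plasmid SeMeCo (self-establishing metabolically cooperating S. cerevisiae BY4741 community; plasmids pH-mRuby2, pL-mWasabi, pU-eCFP, pM-TagRFP657) was grown 24 h in minimal SM medium with each Selleck FDA-approved drug at 10 µM in 384-well plates. Cells were fixed and imaged by high-content confocal microscopy. For each auxotrophic subpopulation (and the prototroph), a z-score gives the deviation from the DMSO vehicle-control population median.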
Turning to `O=C(O[C@H]1C[C@H]2CC[C@@H](C1)[N+]21CCCC1)C(O)(c1ccccc1)c1ccccc1` [Trospium chloride], the “z-score of subpopulation abundance” value is -0.24.

For the molecule `Oc1cccc2cccnc12` [8-Hydroxyquinoline], the “z-score of subpopulation abundance” value is -0.63.

With `COC(=O)C1=CCCN(C)C1` [Arecoline HBr], the “z-score of subpopulation abundance” value was determined as 0.1.

For the molecule `C=CN1CCCC1=O.II` [Povidone iodine], the “z-score of subpopulation abundance” value was found to be 0.69.

As for `C[CH2][Hg][S]c1ccccc1C(=O)[O-].[Na+]` [Thimerosal], the “z-score of subpopulation abundance” value is 11.1.

As for `C[N+]12CCC(CC1)C(OC(=O)C(O)(c1ccccc1)c1ccccc1)C2` (centres undefined) [Clidinium Bromide], the “z-score of subpopulation abundance” value came out at 0.83.

With `C[C@H]1O[C@H](O[C@H]2[C@H](O)[C@@H](O)[C@@H](O)[C@H](O)[C@@H]2O)[C@@H](N)C[C@@H]1NC(=N)C(=O)O` [Kasugamycin hydrochloride], the “z-score of subpopulation abundance” value is 0.49.

Consider `C#C[C@]1(O)C=C[C@H]2[C@@H]3CCC4=CC(=O)CC[C@@H]4[C@H]3CC[C@@]21CC` [Gestodene], for which the “z-score of subpopulation abundance” value was -0.97.

For the molecule `COc1ccc2[nH]cc(CCN)c2c1` [5-Methoxytryptamine], the “z-score of subpopulation abundance” value was determined as 1.01.

Take `COc1ccc2c(c1)[C@]13CCCC[C@@H]1[C@H](C2)N(C)CC3` [Dextromethorphan hydrobromide hydrate]: the “z-score of subpopulation abundance” value was found to be 0.05.

Consider `NC(=O)CN1CCCC1=O` [Piracetam], for which the “z-score of subpopulation abundance” value worked out at 1.37.

For the molecule `CCOC(=O)Nc1ccc(NCc2ccc(F)cc2)cc1N` [Retigabine], the “z-score of subpopulation abundance” value is -1.25.

As to `CN(C)C(=O)Oc1cccc([N+](C)(C)C)c1` [Neostigmine Bromide], the “z-score of subpopulation abundance” value was found to be 0.79.

Regarding `Nc1nc(N)nc(NC2CC2)n1` [Cyromazine], the “z-score of subpopulation abundance” value worked out at 0.73.

As to `Nc1ccncc1` [4-Aminopyridine], the “z-score of subpopulation abundance” value worked out at 0.6.

As for `COc1ccc(C=O)cc1` [p-Anisaldehyde], the “z-score of subpopulation abundance” value is -0.64.

With `CN1[C@@H]2C[C@@H](OC(=O)[C@H](CO)c3ccccc3)C[C@H]1[C@@H]1O[C@@H]12` [Scopolamine HBr trihydrate], the “z-score of subpopulation abundance” value was -0.6.

On to `CC(C)N(CCC(C(N)=O)(c1ccccc1)c1ccccn1)C(C)C` (centres undefined) [Disopyramide], for which the “z-score of subpopulation abundance” value was -0.22.

`CN(C)[C@@H]1C(=O)C(C(N)=O)=C(O)[C@@]2(O)C(=O)C3=C(O)c4c(O)ccc(Cl)c4[C@@](C)(O)[C@H]3C[C@@H]12` [Chlortetracycline HCl]: the “z-score of subpopulation abundance” value was -0.72.

Turning to `O=c1cccc2n1C[C@@H]1CNC[C@H]2C1` [Cytisine], the “z-score of subpopulation abundance” value is 0.11.

`CCOC(=O)Nc1ccc(NCc2ccc(F)cc2)cc1N` [Retigabine 2HCl]: the “z-score of subpopulation abundance” value is -0.86.

With `CCC1=C[C@H]2CN3CCc4c([nH]c5ccccc45)[C@](C(=O)OC)(C2)[C@H]13` [Catharanthine], the “z-score of subpopulation abundance” value is -0.64.

Consider `O=[N+]([O-])C(Br)(CO)CO` [Bronopol], for which the “z-score of subpopulation abundance” value is 0.26.

On to `CC(C)(O)C(Cl)(Cl)Cl` [Chlorobutanol], for which the “z-score of subpopulation abundance” value is 0.52.

On to `C[N+]1(C)[C@@H]2C[C@@H](OC(=O)[C@H](CO)c3ccccc3)C[C@H]1[C@@H]1O[C@@H]12` [Methscopolamine], for which the “z-score of subpopulation abundance” value was found to be 0.27.

For the molecule `CC[C@H]1[C@@H]2C[C@H]3[C@@H]4N(C)c5ccccc5[C@]45C[C@@H]([C@@H]2[C@H]5O)N3[C@@H]1O` [Ajmaline], the “z-score of subpopulation abundance” value is -0.26.

For `NCCc1c[nH]c2ccc(O)cc12` [Serotonin HCl], the “z-score of subpopulation abundance” value was -0.51.

Consider `Cc1cc(O)ccc1Cl` [Chlorocresol], for which the “z-score of subpopulation abundance” value was -0.74.

Turning to `C[C@@H]1CC[C@H]2[C@@H](C)C(=O)O[C@@H]3O[C@@]4(C)CC[C@@H]1[C@]32OO4` [Artemisinin], the “z-score of subpopulation abundance” value is -0.94.

For the molecule `NCC(O)c1ccc(O)cc1` (racemic) [(+,-)-Octopamine HCl], the “z-score of subpopulation abundance” value was -0.38.

As to `CCN(C)C(=O)Oc1cccc([C@H](C)N(C)C)c1` [Rivastigmine], the “z-score of subpopulation abundance” value was -1.09.

Consider `CC[N+](C)(CC)CCOC(=O)C(O)(c1ccccc1)c1ccccc1` [Methylbenactyzine Bromide], for which the “z-score of subpopulation abundance” value is -0.58.

For `Oc1cc(Cl)ccc1Oc1ccc(Cl)cc1Cl` [Triclosan], the “z-score of subpopulation abundance” value is -0.23.

Turning to `O=c1[nH]c2ccccc2n1CCCN1CCC(n2c(=O)[nH]c3cc(Cl)ccc32)CC1` [Domperidone], the “z-score of subpopulation abundance” value stood at 0.48.
